Source: PubChem BioAssay (National Center for Advancing Translational Sciences (NCATS))
Rows were chosen to be rich in hits. Some 6.6% of all compounds tested hit in one or more screens of this group.
HT1080 IDH1KD tx – qHTS for induction of synthetic lethality in tumor cells producing 2HG: qHTS for the HT-1080-IDH1KD cell line. HT-1080 IDH1 knockdown viability, ATP luminescence, 48 h. Potency, µM (series often up to 46.1 µM), for inactives: top-dose activity, negative = toxicity, most hits filed as cytotoxic. 2% of 360,000 active. AID 686971, 2013;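 note: 0% = DMSO wells and -100% = cell-free medium wells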
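Using the IDH1-knockdown HT-1080 line run in the same batch and compound series as the NT line, viability after 48 h at 37 °C was determined by CellTiter-Glo luminescence and expressed as % activity.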
HepG2 viability – qHTS for Inhibitors of TGF-b: Cytotox Counterscreen; Potency, µM (doses to about 46.1 µM), inactives show at the highest dose activity change, negative = cytotoxicity, hits mostly cytotoxic; HepG2 CAGA-GFP viability, ATP luminescence, 18 h; 0.76% of 410,000 active
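HepG2 CAGA-GFP cells (1000/well, DMEM with 1% FBS) received compound, then TGF-beta at 500 pg/mL final, and were incubated 18 hours at 37 degrees C. Viability was read by CellTiter-Glo luminescence. Media-only wells were set as complete cell-killing and DMSO as no toxicity.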
KB-V1 MDR tox – qHTS assay for MDR1-selective chemotherapeutics: Primary screen using the drug-selected MDR subline cells KB-V1; AID 1347076, 2019; Potency, µM (top dose mostly 46.1 µM), most hits filed as cytotoxic; 3.4% of 400,000 active; KB-V1 MDR cells viability, CellTiter-Glo, 72 h; note: % is set by controls: 0 for no effect and ±100 for the full control effect; nearly all actives have a fitted effect of over 60% in size
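Following 72 h at 37 degrees C with compound, KB-V1 cell viability was read by CellTiter-Glo luminescence, medium being phenol-red-free DMEM plus 10% FBS; concentration-response parameters came from normalized, curve-fitted qHTS data.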
KB-3-1 cytotox – qHTS assay for MDR1-selective chemotherapeutics: Primary screen using the parental adenocarcinoma cell KB-3-1; KB-3-1 viability, CellTiter-Glo ATP luminescence, 72 h; Potency, µM (top dose mostly 46.1 µM), usual class: cytotoxic; 1.4% of 400,000 active; note: % is set by controls: 0 for no effect and ±100 for the full control effect; nearly all actives have a fitted effect of over 60% in size
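KB-3-1 cells, DMEM (no phenol red) + 10% FBS; compound by pin transfer, 72 h, 37 °C. Readout: CellTiter-Glo luminescence after 10 min. Data normalized, curve-fitted.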
TGFb inhibitor – qHTS for Inhibitors of TGF-b | 1.2% of 410,000 active | HepG2 CAGA-GFP TGF-b/SMAD3 reporter, GFP fluorescence, 18 h; TGF-beta stimulated, 500 pg/mL final | Potency, µM (highest dose often 46.1 µM), for the others: at the top dose activity, negative = inhibition, actives largely listed as inhibitors; note: % is set by controls: 0 for no effect and ±100 for the full control effect; nearly all actives have a fitted effect of over 65% in size
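Read-out: total well GFP (ex488/em500-530) summed from mean per-cell fluorescence. Cells: HEPG2 CAGA-GFP, 1% FBS DMEM, 18 h at 37 degrees C with 500 pg/mL final TGF-beta. Unstimulated wells served as the full-inhibition control; stimulated DMSO wells = 0%.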
HT1080NT lethal – qHTS for induction of synthetic lethality in tumor cells producing 2HG: qHTS for the HT-1080-NT fibrosarcoma cell line. HT-1080-NT fibrosarcoma viability, CellTiter-Glo ATP luminescence, 48 h. Potency, µM (doses to about 46.1 µM), inactives show at the highest dose activity, negative = less viability, most hits filed as cytotoxic. 1.6% of 360,000 active. AID 686970, 2013;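 note: NT is the 2HG producing partner of a matched IDH1 knockdown line; 0% = DMSO-treated cells and -100% = media-only wells without cells; nearly all actives have a fitted effect of over 55% in size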
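A 48-hour cytotoxicity screen used HT-1080-NT cells plated 2 hours before compound delivery. ATP-based CellTiter-Glo luminescence measured viability, normalized to DMSO and no-cell controls.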
The depositor's hits bear a star; i = inactive; u = inconclusive; x = no result shown; ! = repeats disagree. Calls come from the whole dose curve; as a rule, active = well fitted curve in the direction sought with a large enough effect; inconclusive = small, poorly fitted or top-dose-only effect, or another doubt; inactive = no such curve, though single readings can be large; an effect the other way counts as inactive or inconclusive. Potency is the fitted concentration of half-maximal effect.

SMILES	HT1080 IDH1KD tx	HepG2 viability	KB-V1 MDR tox	KB-3-1 cytotox	TGFb inhibitor	HT1080NT lethal
CC(C)(C)c1ccc(-n2nc(C(N)=O)c(O)cc2=O)cc1	1%	-21%	i	i	8%	-4%
CCOC(=O)N1CCN(Cc2nc3cc(NC(=O)CC)ccc3n2C)CC1	10%	3%	i	i	10%	25%
Cc1nn(C)c(Oc2cccc(Cl)c2)c1C(=O)Nc1ccc(F)cc1F	-8%	2%	18µM*	i	-8%	3%
COc1cc2cc(C(=O)NC(C)c3cccc4ccccc34)c(N)nc2cc1OC (centres undefined)	18µM*	x	i	i	x	26µM*
Cc1cccc(-c2ccc3[nH]c4c(c3c2)CCN2C[C@@H]([C@H](C)O)[C@@H](N(C)C(=O)NC3CCCCC3)C[C@@H]42)c1	u	-37%	i	u	u	u
COc1cc(/C=C(/C#N)c2ccc(F)cc2)ccc1Oc1ccc([N+](=O)[O-])cn1	u	0%	2.3µM*	u	-15%	1%
Cc1cc(C)cc(NC(=O)Cn2cc(S(=O)(=O)NC(C)(C)C)c(S(=O)(=O)NC(C)(C)C)c2)c1	x	-98%	u	u	u	x
CC1Cc2ccccc2N1S(=O)(=O)c1nnc(NC(=O)c2cccc(F)c2)s1 (centres undefined)	x	-32%	i	u	u	x
CCOC(=O)C(=Cc1ccc(-n2cncn2)cc1)C(=O)OCC	5.2µM*	-93%	i	u	u	16µM*
CC(=O)N(O)CCCCCNC(=O)CCC(=O)N(O)CCCCCNC(=O)CCC(=O)N(O)CCCCCN	u	-3%	u	21µM*!	-8%	u
Cc1ccc(C)c(Nc2nc3c(S(=O)(=O)c4ccc(Br)cc4)nnn3c3ccsc23)c1	x	-4%	i	i	u	x
COc1cc(NC(=O)c2noc3c2CC(C(C)(C)C)CC3)cc(OC)c1OC (centres undefined)	x	8%	16µM*	i	21%	x
Cc1ccc(NC(=O)c2ccc(C)c(S(=O)(=O)N3CCOCC3)c2)nc1	21%	0%	15µM*	i	-7%	4%
Cc1nn(-c2ccccc2)c(C)c1NC(=O)COc1ccc2ccccc2c1	u	-10%	15µM*	u	u	-25%
CCN(CC)c1cc(C)c2cc(NC(=O)/C=C/c3cc(OC)c(OC)c(OC)c3)ccc2n1	x	10µM*	x	x	16µM*	x
CN(C)S(=O)(=O)c1ccc(-c2csc(N/N=C/c3ccc(O)cc3)n2)cc1	4.1µM*	13µM*	15µM*	21µM*	u	9.2µM*
Oc1ccccc1-c1nc(/C=C/c2ccccc2Cl)nn1-c1ccccc1	x	-44%	i	i	-25%	x
C#CCOCCOCCOCCNc1nc(N2CCN(C(=O)CCCCCCCCCCNC(=O)[C@H](CCCCN)n3cc(C[C@@H](C)CC)nn3)CC2)nc(N2CCN(C(=O)CCCCCCCCCCNC(=O)[C@H](CCCCN)n3cc(C[C@@H](C)CC)nn3)CC2)n1	u	10µM*	u	u	u	u
COc1cccc(-c2ccc(NC(=O)C3CCCN(Cc4cnn(C)c4)C3)cc2)c1 (centres undefined)	16µM*	-29%	i	i	-23%	u
CN(c1ccccc1)S(=O)(=O)c1cc(C(=O)N2CCN(c3ccccn3)CC2)ccc1Cl	-10%	-21%	23µM*	u	-27%	-1%
Cc1c(C(=O)NCc2cccc(Cl)c2)sc2ncnc(N(C)C3CCCCC3)c12	x	5%	i	i	u	x
